# Bioassay records as filed in PubChem BioAssay.
# ROS inducer = cancer cell ROS induction | U2OS ROS induction, H2DCF-DA fluorescence | ROS induction (% of piperlongumine), % at 10 µM | actives 2% (n = 46,000) | AID 624156; in the data active = ROS induction above about 79%, passing the limit was not always enough;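 also: 0% = DMSO vehicle median and 100% = reference compound median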
# * hit, by the source's call. This is one part of a sample in which hits are shown more often than they occur.
SMILES,ROS inducer
Cc1nc(C23CC4CC(CC(C4)C2)C3)[nH]c(=O)c1Cl,9.8
C[C@@H]1CN([C@@H](C)CO)C(=O)c2cccc(NS(=O)(=O)c3cn(C)cn3)c2O[C@H]1CN(C)CC1CC1,-14.8
C[C@H](CO)N1C[C@H](C)[C@@H](CN(C)Cc2ccc(Oc3ccccc3)cc2)Oc2ccc(NC(=O)NC3CCCCC3)cc2C1=O,86.8*
C[C@@H]1CCCCO[C@@H](CN(C)Cc2ccccc2)[C@@H](C)CN([C@H](C)CO)C(=O)c2cc(NC(=O)CCC(F)(F)F)ccc2O1,5.1
Cn1c(SCC(=O)NN)nnc1-c1ccccc1,-7.2
CC(C)COc1ccc2c3c(c(=O)oc2c1)CCCC3,22.2
O=S(=O)(c1ccc(C(F)(F)F)cc1)n1nccc1-c1cc(-c2ccccc2)no1,-4.4
COc1ccc(OCC(=O)Nc2cccc(C(=O)O)c2C)cc1,1.4
C[C@H]1CN([C@@H](C)CO)C(=O)c2cccc(NC(=O)c3ccc(-c4nccs4)cc3)c2O[C@H]1CN(C)Cc1ccc(C(F)(F)F)cc1,109.2*
CCOC(=O)c1cnc2c(ccc3ccccc32)c1NCc1ccco1,25.5
CCOC(=O)N1CCc2c(sc3ncn(Cc4ccc(Cl)cc4)c(=O)c23)C1,60.2
CS(=O)(=O)/C(C#N)=C/Nc1cnccn1,6.1
Cc1ccccc1Cc1c(C)nc2c(C(=O)N3CCOCC3)cnn2c1C,-13.2
C[C@@H]1CN([C@H](C)CO)C(=O)c2cc(NC(=O)Cn3cnnn3)ccc2O[C@@H]1CN(C)C(=O)Nc1ccc(C(F)(F)F)cc1,0.2
CCOc1nc2c(c(-c3ccco3)c1C#N)Cc1ccccc1-2,33.8
N#Cc1cc(Oc2ccc(F)cc2)c(-n2nnc3ccccc32)cc1C#N,44.3
COc1ccccc1Nc1nc(N)nc(CSCCO)n1,123.1*
CNC(=O)C1=C[C@@H](c2csc3ccccc23)C[C@@H](OCc2ccc(CO)cc2)O1,3.0
COc1ccc(C(=O)Cn2c3ccccc3n3nc(-c4ccccc4)nc23)cc1OC,-2.8
CC(C)COC(=O)C(C)Oc1ccc2c3c(c(=O)oc2c1)CCC3 (stereo unspecified),121.9*
Cc1cc(CNC(=O)Nc2cccc([N+](=O)[O-])c2)nn1C,-7.0
COC(=O)c1c(NC(=O)CC2Sc3ccccc3NC2=O)sc2c1CCC(C)C2 (stereo unspecified),4.3
Cc1ccc(S(=O)(=O)N(C)C[C@H]2Oc3ccc(NS(=O)(=O)c4ccc(F)cc4)cc3CC(=O)N([C@@H](C)CO)C[C@H]2C)cc1,13.5
COc1ccc(C#Cc2cnc3c(c2)C(=O)N([C@H](C)CO)C[C@H](C)[C@H](CN(C)C(=O)Nc2ccccc2)O3)cc1OC,37.2
C[C@@H]1CN([C@H](C)CO)C(=O)c2cccc(NC(=O)Nc3cccc4ccccc34)c2O[C@@H]1CN(C)Cc1ccc(C(F)(F)F)cc1,3.4
SMILES,ROS inducer
C[C@H](CO)N1C[C@H](C)[C@H](CN(C)C(=O)Nc2cccc3ccccc23)Oc2ccc(NS(=O)(=O)c3ccccc3)cc2CC1=O,-1.1
CC1(C)NCCC12C(=O)N(Cc1ccccc1)c1ccccc12 (stereo unspecified),-11.7
C[C@H](CO)N1C[C@H](C)[C@@H](CN(C)Cc2ccc(Oc3ccccc3)cc2)Oc2ccc(NC(=O)Cc3ccccc3)cc2C1=O,137.9*
COc1ccc(C#Cc2cnc3c(c2)C(=O)N([C@H](C)CO)C[C@H](C)[C@H](CN(C)C(=O)Nc2ccc(F)cc2)O3)cc1OC,53.0
COc1cc(-c2noc(-c3c(-c4ccccc4Cl)noc3C)n2)cc(OC)c1OC,117.4*
Cc1c(C(=O)O)sc2ncn(Cc3ccccc3F)c(=O)c12,1.9
Cc1ccc(S(=O)(=O)N(C)C[C@H]2Oc3ccc(NC(=O)Nc4cccc5ccccc45)cc3C(=O)N([C@H](C)CO)C[C@H]2C)cc1,-2.0
COc1ccc(/C=C/C(=O)CC(=O)/C=C/c2cccc(O)c2OC)cc1O,98.2*
CC(C)NC(=O)N(C)C[C@H]1OCCCC[C@@H](C)Oc2ccc(NS(=O)(=O)c3ccc(F)cc3)cc2C(=O)N([C@H](C)CO)C[C@@H]1C,2.2
C[C@H](CO)N1C[C@H](C)[C@@H](CN(C)S(=O)(=O)c2cn(C)cn2)Oc2c(NS(C)(=O)=O)cccc2C1=O,-4.5
C[C@@H]1CN([C@H](C)CO)C(=O)Cc2cc(NC(=O)Nc3ccc4c(c3)OCO4)ccc2O[C@@H]1CN(C)C,-2.0
COc1ccc(-n2c(C)nnc2SCC(=O)Nc2cccc(C(F)(F)F)c2)cc1,1.6
C[C@@H]1CN([C@H](C)CO)C(=O)c2cc(NC(=O)Nc3ccc(F)cc3)ccc2O[C@@H]1CN(C)Cc1ccc2c(c1)OCO2,2.2
Cc1noc(C)c1NC(=O)Nc1ccc2c(c1)C(=O)N([C@@H](C)CO)C[C@@H](C)[C@H](CN(C)C(=O)Nc1c(C)noc1C)O2,13.2
C[C@@H]1CN([C@@H](C)CO)C(=O)c2cc(NC(=O)Cc3ccccc3)ccc2O[C@@H]1CN(C)Cc1ccc(-c2ccccc2)cc1,59.9
Cc1ccc(S(=O)(=O)Nc2ccc3c(c2)CC(=O)N([C@H](C)CO)C[C@@H](C)[C@H](CN(C)S(=O)(=O)c2cccs2)O3)cc1,9.1
Cc1ccc(S(=O)(=O)Nc2cccc3c2O[C@H](CN(C)S(=O)(=O)c2cn(C)cn2)[C@@H](C)CN([C@@H](C)CO)C3=O)cc1,1.5
C[C@H]1CN([C@@H](C)CO)C(=O)c2cc(N(C)C)ccc2O[C@H]1CN(C)Cc1ccc(-c2ccccc2)cc1,3.1
C[C@@H]1CCCCO[C@@H](CN(C)C(=O)CCC(F)(F)F)[C@@H](C)CN([C@H](C)CO)C(=O)c2cc(NC(=O)C3CCCCC3)ccc2O1,23.4
C[C@H]1CN([C@@H](C)CO)C(=O)c2cccc(NC(=O)C3CCCCC3)c2O[C@H]1CN(C)Cc1ccc(Oc2ccccc2)cc1,34.2
COc1ccc(CN(C)C[C@@H]2Oc3ccc(NS(=O)(=O)c4cn(C)cn4)cc3CC(=O)N([C@H](C)CO)C[C@H]2C)cc1,94.8*
O=C1/C(=C/c2ccc(O)cc2)SC(=S)N1CCc1ccccc1,126.6*
COc1ccc(NC(=O)N(C)C[C@@H]2Oc3ccc(NS(=O)(=O)c4c(C)noc4C)cc3CC(=O)N([C@H](C)CO)C[C@H]2C)cc1,-5.7
C[C@H](CO)N1C[C@H](C)[C@H](CN(C)C(=O)Nc2ccc(C(F)(F)F)cc2)Oc2ccc(NC(=O)Nc3cccc4ccccc34)cc2CC1=O,2.3
COc1ccc(/C=N/NC(=O)c2cccc(C(=O)NO)c2)cc1O,0.9
COc1ccc(-n2nnc3c(SCC(=O)Nc4cccc(C(F)(F)F)c4)ncnc32)cc1,261.3*
